According to ChEMBL document CHEMBL3988442, “University of Dundee, Small-Polar-MMV Screening Library” (2021):
“And” between values parts separate entries of the source, which are not always exact repeats. Equal entries are not always repeated. For some assays here: Results with a measured potency or affinity are listed apart.

Assays:
Design in all cases: scale not given: direction of the effect not stated beside the values
[1] = target: Protein translocase subunit SecA (Escherichia coli (strain K12)) (UniProt P10408); experiment: Assay to Identify E. coli SecA ATPase Inhibitors; type: functional; settings: 30 µM
[2] = target: T1, Ubiquitin-activating enzyme e1, putative (Leishmania donovani (strain BPK282A1)) (UniProt E9BSI1); experiment: Leishmania donovani Ubiquitin Activating Enzyme (LdE1); type: functional; settings: 30 µM
T1 sequence (whole entry): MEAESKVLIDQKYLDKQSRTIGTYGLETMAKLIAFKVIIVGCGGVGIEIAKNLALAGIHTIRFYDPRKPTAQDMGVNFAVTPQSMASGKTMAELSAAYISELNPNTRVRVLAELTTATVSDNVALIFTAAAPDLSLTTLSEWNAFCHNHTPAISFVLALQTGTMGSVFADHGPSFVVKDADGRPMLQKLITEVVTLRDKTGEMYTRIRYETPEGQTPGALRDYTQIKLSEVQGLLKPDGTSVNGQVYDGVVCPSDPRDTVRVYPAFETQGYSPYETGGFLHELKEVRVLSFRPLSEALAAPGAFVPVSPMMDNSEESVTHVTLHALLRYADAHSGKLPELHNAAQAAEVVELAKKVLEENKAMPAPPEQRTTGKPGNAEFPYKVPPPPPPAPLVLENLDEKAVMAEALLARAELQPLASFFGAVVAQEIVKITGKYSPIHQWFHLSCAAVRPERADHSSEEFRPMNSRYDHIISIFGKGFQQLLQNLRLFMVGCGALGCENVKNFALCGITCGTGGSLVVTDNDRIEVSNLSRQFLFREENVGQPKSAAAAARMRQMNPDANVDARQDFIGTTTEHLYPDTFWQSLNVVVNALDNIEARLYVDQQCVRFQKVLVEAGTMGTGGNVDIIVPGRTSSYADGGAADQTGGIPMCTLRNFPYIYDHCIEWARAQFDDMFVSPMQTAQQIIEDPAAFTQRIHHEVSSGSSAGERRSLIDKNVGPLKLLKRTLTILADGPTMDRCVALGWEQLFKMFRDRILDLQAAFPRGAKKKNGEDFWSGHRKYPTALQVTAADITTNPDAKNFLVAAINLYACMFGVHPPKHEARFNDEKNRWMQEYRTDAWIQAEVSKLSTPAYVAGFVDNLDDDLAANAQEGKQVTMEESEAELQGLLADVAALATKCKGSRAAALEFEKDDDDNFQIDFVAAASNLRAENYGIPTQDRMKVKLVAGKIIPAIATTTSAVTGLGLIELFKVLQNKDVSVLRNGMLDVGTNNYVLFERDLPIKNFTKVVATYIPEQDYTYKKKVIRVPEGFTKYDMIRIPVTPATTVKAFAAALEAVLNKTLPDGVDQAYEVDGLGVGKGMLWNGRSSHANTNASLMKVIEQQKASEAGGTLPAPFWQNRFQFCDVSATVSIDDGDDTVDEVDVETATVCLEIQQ

[3] = target: AMP-activated protein kinase, AMPK (Homo sapiens) (UniProt P54646+O43741+P54619+Q9UGJ0+Q9Y478+Q13131+Q9UGI9); experiment: AMP-dependent Kinase enzyme assay. An in vitro enzyme assay that detects ADP turnover that is directly proportional to AMPK activity. This uses naive AMPK that is activated during the assay with MK-8722; type: functional; settings: 30 µM
[4] = target: Sialic acid-binding Ig-like lectin 9 (Homo sapiens) (UniProt Q9Y336); experiment: Hs-Siglec9 ALPHAscreen SOP 20170721; settings: 10 µM
Trypanosoma cruzi = experiment: Trypanosoma cruzi phosphomannomutase and mannose-1-phosphate guanylyltransferase assay; type: functional; settings: 10 µM
[5] = target: T2, Arginase-2, mitochondrial (Homo sapiens) (UniProt P78540); experiment: in vitro enzyme assay to detect the production of urea directly proportional to the activity of Arginase II; type: functional; settings: 33.3 µM; note: in the data most compounds retested in dose-response had high values
T2 sequence (whole entry): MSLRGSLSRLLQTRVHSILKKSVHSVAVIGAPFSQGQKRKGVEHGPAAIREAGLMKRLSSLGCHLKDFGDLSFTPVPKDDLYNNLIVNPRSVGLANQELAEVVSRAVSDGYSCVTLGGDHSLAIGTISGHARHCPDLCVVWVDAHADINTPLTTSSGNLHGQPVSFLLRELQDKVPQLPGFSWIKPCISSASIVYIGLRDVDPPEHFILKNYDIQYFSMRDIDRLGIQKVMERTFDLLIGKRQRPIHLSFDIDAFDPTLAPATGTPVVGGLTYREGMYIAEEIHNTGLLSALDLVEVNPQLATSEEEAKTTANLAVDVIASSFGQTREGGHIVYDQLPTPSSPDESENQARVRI

[6] = target: T3, Proteasome subunit beta (Trypanosoma cruzi) (UniProt O96673); experiment: Trypanosoma cruzi proteasome chymotrypsin-like activity (TcProtChymo) assay.; note: in the data most compounds retested in dose-response had high values; type: functional; settings: 9.37 µM
T3 sequence (whole entry): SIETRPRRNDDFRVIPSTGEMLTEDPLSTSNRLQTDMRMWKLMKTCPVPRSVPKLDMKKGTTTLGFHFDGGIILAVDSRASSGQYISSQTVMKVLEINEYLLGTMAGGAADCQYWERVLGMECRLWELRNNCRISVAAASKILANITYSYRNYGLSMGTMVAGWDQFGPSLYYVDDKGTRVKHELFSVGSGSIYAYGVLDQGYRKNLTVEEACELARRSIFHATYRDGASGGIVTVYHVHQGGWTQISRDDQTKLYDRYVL

Homo sapiens = species on record: Homo sapiens; experiment: To identify inhibition of the IFN signalling (Jak-Stat) pathway via expression of an eGFP reporter gene under the control of an IFN-stimulated response element (ISRE) containing MxA promoter.; type: functional; settings: 30 µM
[7] = target: T4, Tyrosyl-tRNA synthetase, putative (Trypanosoma cruzi (strain CL Brener)) (UniProt Q4DSP6); experiment: Trypanosoma cruzi tyrosyl tRNA synthetase (TcYRS) _High Tyrosine SOP; type: functional; settings: 30 µM; note: in the data most compounds retested in dose-response had high values
T4 sequence (whole entry): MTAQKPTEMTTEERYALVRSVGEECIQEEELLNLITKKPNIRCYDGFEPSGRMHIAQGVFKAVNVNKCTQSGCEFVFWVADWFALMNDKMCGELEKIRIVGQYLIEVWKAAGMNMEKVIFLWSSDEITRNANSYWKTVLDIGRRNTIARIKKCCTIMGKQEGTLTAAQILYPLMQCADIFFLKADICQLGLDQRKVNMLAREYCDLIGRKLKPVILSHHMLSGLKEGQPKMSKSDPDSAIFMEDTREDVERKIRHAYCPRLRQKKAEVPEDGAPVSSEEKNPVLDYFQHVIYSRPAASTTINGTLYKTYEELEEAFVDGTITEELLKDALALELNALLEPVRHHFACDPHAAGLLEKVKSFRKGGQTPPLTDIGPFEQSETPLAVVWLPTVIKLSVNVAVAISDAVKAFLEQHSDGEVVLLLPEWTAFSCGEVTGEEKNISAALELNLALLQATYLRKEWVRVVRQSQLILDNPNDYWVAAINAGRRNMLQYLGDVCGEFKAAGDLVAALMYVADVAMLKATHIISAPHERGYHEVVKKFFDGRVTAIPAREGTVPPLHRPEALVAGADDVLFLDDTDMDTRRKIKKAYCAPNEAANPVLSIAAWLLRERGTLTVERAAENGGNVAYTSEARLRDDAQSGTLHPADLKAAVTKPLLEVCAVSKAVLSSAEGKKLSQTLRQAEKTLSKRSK

[8] = target: T4, Tyrosyl-tRNA synthetase, putative (Trypanosoma cruzi (strain CL Brener)); experiment: Trypanosoma cruzi tyrosyl tRNA synthetase (TcYRS) SOP; type: functional; settings: 30 µM
[9] = target: Chromo domain-containing protein 1 (Saccharomyces cerevisiae (strain ATCC 204508 / S288c) (Baker's yeast)) (UniProt P32657); experiment: ScCHD-1 Enzyme Inhibition Assay; type: functional; settings: 30 µM; note: in the data most compounds retested in dose-response had high values
N/A = experiment: Trypanosoma cruzi proteasome luciferase counter-screen; type: functional; settings: 9.37 µM

Sequence of Sialic acid-binding Ig-like lectin 9 (Homo sapiens) (Q9Y336 whole entry): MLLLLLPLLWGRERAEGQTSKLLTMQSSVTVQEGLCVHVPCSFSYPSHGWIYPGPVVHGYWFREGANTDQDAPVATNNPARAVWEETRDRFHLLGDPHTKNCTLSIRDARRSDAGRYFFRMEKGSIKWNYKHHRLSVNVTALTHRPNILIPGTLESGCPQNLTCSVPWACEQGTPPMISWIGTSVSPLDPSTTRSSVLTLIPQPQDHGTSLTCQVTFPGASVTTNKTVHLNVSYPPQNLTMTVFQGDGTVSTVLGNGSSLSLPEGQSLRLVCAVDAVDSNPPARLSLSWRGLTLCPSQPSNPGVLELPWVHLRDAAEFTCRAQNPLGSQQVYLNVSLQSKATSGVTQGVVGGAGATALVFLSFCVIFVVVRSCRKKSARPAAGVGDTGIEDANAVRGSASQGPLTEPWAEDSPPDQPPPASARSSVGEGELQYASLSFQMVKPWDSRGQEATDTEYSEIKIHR
Sequence of Protein translocase subunit SecA (Escherichia coli (strain K12)) (P10408 whole entry): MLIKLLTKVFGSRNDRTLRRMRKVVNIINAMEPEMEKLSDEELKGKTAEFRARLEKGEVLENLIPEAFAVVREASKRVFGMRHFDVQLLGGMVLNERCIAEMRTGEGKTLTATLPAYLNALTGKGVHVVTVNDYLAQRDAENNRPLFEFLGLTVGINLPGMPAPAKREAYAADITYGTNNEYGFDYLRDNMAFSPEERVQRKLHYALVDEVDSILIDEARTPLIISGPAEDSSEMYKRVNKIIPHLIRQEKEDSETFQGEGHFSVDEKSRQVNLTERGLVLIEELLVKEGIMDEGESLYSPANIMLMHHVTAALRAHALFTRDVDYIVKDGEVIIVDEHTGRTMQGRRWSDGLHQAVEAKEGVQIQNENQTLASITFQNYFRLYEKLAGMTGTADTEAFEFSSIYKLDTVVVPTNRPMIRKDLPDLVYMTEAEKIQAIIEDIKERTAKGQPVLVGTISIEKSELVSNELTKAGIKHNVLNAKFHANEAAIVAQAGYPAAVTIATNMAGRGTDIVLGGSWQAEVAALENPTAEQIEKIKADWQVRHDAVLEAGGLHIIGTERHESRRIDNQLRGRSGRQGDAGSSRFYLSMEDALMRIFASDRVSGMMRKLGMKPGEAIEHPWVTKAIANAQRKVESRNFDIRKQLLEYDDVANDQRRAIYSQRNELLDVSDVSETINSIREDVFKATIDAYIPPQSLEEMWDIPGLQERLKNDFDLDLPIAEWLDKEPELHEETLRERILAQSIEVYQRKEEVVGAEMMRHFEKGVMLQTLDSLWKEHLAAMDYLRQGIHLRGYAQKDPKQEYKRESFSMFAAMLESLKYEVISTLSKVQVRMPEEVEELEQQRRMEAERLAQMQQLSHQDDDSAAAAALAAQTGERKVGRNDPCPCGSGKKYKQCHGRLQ
Sequence of Chromo domain-containing protein 1 (Saccharomyces cerevisiae (strain ATCC 204508 / S288c) (Baker's yeast)) (P32657 whole entry, the tested form may be a part): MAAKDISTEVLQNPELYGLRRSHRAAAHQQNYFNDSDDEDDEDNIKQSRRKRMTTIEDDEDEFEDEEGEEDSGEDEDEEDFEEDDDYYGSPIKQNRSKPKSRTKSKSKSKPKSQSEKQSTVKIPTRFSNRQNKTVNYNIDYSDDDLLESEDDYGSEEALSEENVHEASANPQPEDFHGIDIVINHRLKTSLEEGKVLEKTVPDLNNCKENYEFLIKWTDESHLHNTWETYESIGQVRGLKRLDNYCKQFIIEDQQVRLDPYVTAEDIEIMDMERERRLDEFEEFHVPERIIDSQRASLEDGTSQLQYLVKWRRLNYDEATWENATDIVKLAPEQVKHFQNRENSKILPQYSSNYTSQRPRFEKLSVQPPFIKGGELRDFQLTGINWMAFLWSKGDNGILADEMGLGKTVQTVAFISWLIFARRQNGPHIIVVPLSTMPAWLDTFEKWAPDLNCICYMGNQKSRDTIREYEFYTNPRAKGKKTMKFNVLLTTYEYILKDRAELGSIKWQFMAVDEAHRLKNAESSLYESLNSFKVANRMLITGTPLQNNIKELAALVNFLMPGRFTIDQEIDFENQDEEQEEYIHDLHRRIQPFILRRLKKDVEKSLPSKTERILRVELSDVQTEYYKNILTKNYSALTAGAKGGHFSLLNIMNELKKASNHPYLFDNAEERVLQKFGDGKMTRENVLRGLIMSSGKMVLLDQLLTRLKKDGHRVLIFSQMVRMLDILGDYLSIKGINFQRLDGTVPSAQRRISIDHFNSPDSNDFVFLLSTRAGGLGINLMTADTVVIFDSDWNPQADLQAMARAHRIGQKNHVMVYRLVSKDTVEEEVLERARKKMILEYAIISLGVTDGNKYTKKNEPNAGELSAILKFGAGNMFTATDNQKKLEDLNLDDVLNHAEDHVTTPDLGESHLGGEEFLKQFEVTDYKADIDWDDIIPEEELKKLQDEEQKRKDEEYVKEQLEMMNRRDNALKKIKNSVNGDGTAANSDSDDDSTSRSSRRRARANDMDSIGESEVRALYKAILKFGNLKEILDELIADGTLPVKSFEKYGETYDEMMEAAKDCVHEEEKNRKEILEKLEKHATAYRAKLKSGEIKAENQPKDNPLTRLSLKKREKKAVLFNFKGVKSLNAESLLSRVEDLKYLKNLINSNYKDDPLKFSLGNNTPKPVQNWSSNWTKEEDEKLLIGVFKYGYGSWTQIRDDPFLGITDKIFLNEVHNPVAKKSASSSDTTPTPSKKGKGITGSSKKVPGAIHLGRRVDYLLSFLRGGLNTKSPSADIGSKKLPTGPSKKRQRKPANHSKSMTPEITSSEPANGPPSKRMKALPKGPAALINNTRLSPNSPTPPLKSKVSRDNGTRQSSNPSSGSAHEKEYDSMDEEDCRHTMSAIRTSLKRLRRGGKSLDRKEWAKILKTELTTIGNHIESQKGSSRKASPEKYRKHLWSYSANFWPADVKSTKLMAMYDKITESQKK

Clc1ccccc1C1(c2ccnc(-c3ncccn3)n2)CCNCC1
Percent Effect [1]: -3.79%
Percent Effect [2]: 7.79%
Percent Effect [3]: 1.81%
Percent Effect [4]: 8.56%
Percent Effect (Trypanosoma cruzi): -3.64%
Percent Effect [5]: -2.76%
Percent Effect [6]: 7.49%
Percent Effect (Homo sapiens): -17.8%
Percent Effect [7]: 6.45%
Percent Effect [8]: 18.5%
Percent Effect [9]: -0.785%

COC(=O)CNC(=O)CSCc1nc(O)c2c(C)c(C)sc2n1
Percent Effect [1]: -1.31%
Percent Effect [2]: -6.67%
Percent Effect [3]: 14.7%
Percent Effect [4]: 4.89%
Percent Effect (Trypanosoma cruzi): -3.93%
Percent Effect [5]: 3.7%
Percent Effect [6]: 9.8%
Percent Effect (Homo sapiens): -3.69%
Percent Effect [7]: 3.17%
Percent Effect [8]: 0%
Percent Effect [9]: -4.91%

O=C1CC(NCc2ccncc2)CN1Cc1cccc(F)c1 (stereo not given)
Percent Effect [1]: -3.06%
Percent Effect [2]: -2.7%
Percent Effect [3]: -0.958%
Percent Effect [4]: 0.392%
Percent Effect (Trypanosoma cruzi): -2.9%
Percent Effect [5]: -2.86%
Percent Effect [6]: 11.6%
Percent Effect (Homo sapiens): -9.68%
Percent Effect [7]: 1.59%
Percent Effect [8]: 2.44%
Percent Effect [9]: -0.358%

CCn1cc(CN(C)S(=O)(=O)c2ccc(NC(C)=O)cc2)cn1
Percent Effect [1]: 2.78%
Percent Effect [2]: 14.7%
Percent Effect [3]: 5.54%
Percent Effect [4]: -0.366%
Percent Effect (Trypanosoma cruzi): -2.95%
Percent Effect [5]: -15%
Percent Effect [6]: 7.39%
Percent Effect (Homo sapiens): 18%
Percent Effect [7]: 1.06%
Percent Effect [8]: 7.69%
Percent Effect [9]: -7.39%

O=C(C1=CCCC1)N1C[C@@H]2COC[C@]2(COc2cccnc2)C1
Percent Effect [1]: -2.49%
Percent Effect [2]: 2.7%
Percent Effect [3]: 7.33%
Percent Effect [4]: 5.37%
Percent Effect (Trypanosoma cruzi): -1.27%
Percent Effect [5]: 5.41%
Percent Effect (N/A): 7.45% and 8.06%
Percent Effect (Homo sapiens): 0.513%
Percent Effect [7]: 0%
Percent Effect [8]: -2.56%
Percent Effect [9]: 4.29%

O=C(NCc1nnc2n1CCCC2)N1CCc2ccccc2C1
Percent Effect [1]: -3.86%
Percent Effect [2]: 11.4%
Percent Effect [3]: -3.15%
Percent Effect [4]: 2.59%
Percent Effect (Trypanosoma cruzi): -4%
Percent Effect [5]: 4.09%
Percent Effect [6]: 4.63%
Percent Effect (Homo sapiens): 4.93%
Percent Effect [7]: 1.04%
Percent Effect [8]: 12.7%
Percent Effect [9]: -7.99%

Cc1ccc(NC2CCN(C(=O)c3cccc(F)c3F)CC2)nn1
Percent Effect [1]: 0.567%
Percent Effect [2]: -6.33%
Percent Effect [3]: 2.51%
Percent Effect [4]: 4.94%
Percent Effect (Trypanosoma cruzi): 0.308%
Percent Effect [5]: -0.645%
Percent Effect [6]: 1.54%
Percent Effect (Homo sapiens): 10.2%
Percent Effect [7]: 4.17%
Percent Effect [8]: 5.06%
Percent Effect [9]: -24.5%

Cc1nn(C)c(C)c1C1COCCN1C(=O)c1n[nH]c2ccccc12 (stereo not given)
Percent Effect [1]: -1.74%
Percent Effect [2]: 18.2%
Percent Effect [3]: 2.92%
Percent Effect [4]: -4.32%
Percent Effect (Trypanosoma cruzi): 6.74%
Percent Effect [5]: -0.712%
Percent Effect (N/A): 17.2% and 17.5%
Percent Effect (Homo sapiens): -8.49%
Percent Effect [7]: 5.83%
Percent Effect [8]: 21.9%
Percent Effect [9]: -7.82%

CC(=O)N1CC[C@H]2OCC[C@@]2(C(=O)NCc2ccco2)C1
Percent Effect [1]: -5.68%
Percent Effect [2]: 5.33%
Percent Effect [3]: -0.449%
Percent Effect [4]: 12.6%
Percent Effect (Trypanosoma cruzi): -2.12%
Percent Effect [5]: -44.3%
Percent Effect [6]: 11.3%
Percent Effect (Homo sapiens): -5.97%
Percent Effect [7]: 4.17%
Percent Effect [8]: 5%
Percent Effect [9]: -6.83%

COc1ccc(F)cc1C(C(=O)O)N1CCSCC1 (stereo not given)
Percent Effect [1]: -2.63%
Percent Effect [2]: 8.11%
Percent Effect [3]: -2.63%
Percent Effect [4]: 20.8%
Percent Effect (Trypanosoma cruzi): 1.66%
Percent Effect [5]: 18.6%
Percent Effect [6]: 6.95%
Percent Effect (Homo sapiens): -10%
Percent Effect [7]: 8.6%
Percent Effect [8]: 18.5%
Percent Effect [9]: -1.27%
